Screening data from PubChem BioAssay.
This is a sample that favours compounds with a hit; in the whole collection about 3.8% have one here.
tim23-1 inh: growth inhibitors of tim23-1 mutant yeast, primary screen, luminescence, uHTS; actives 1.3% (n = 330,000); inhibition, % at 20 µM; S. cerevisiae tim23-1 growth, BacTiter-Glo luminescence, 24 h;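 active means growth inhibition of the mutant yeast at or above 50%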;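 further: temperature-sensitive mutant grown at 25 °C; plate controls were DMSO-treated mutant yeast for no effect and medium wells lacking yeast for full effect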
CR mimetic SO: reduction of superoxide in aged yeast, primary screen, HTS; S. cerevisiae aged cells, superoxide DHE fluorescence; hits give low values; superoxide response (% of plate mean), % at 10 µM; actives 0.18% (n = 330,000);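 active means superoxide response under a set limit, about three screen SD below normal, cut at about 65% in these data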;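 further: yeast aged for seven days with compound at 30 °C before DHE staining; 100% = average MFI of all compound-treated wells on the plate with controls excluded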
TIM10 inh: growth inhibitors of isogenic TIM10 control yeast, primary screen, counter-screen for tim10-1 yeast inhibitor project, luminescence, uHTS | AID 463195, 2010 | S. cerevisiae TIM10 strain growth, BacTiter-Glo luminescence, 24 h | inhibition, % at 10 µM | actives 1.4% (n = 330,000);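 active means inhibition of 40% or more at the single tested concentration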;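 further: wild-type TIM10 isogenic control strain grown at permissive 25 °C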
tim10-1 inh: growth inhibitors of tim10-1 mutant yeast, primary screen, luminescence, uHTS; actives 2.2% (n = 330,000); S. cerevisiae tim10-1 ts strain growth, BacTiter-Glo, 24 h; inhibition, % at 20 µM;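 active means inhibition of at least 40%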;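 further: mutant grown at 25 °C; 0% = DMSO wells with yeast and 100% = wells holding no yeast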
NALP3 yeast inh: NALP3 inflammasome inhibitors in reconstituted yeast, primary screen, luminescence, uHTS | inhibition, % at 10 µM | Yeast reconstituted NLRP3/ASC/caspase-1, beta-gal luminescence, 24 h | AID 2825, 2010 | actives 0.39% (n = 330,000);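 active means inhibition of 50% or more; inactive means inhibition below 50%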;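 further: plate controls were induced DMSO wells for no effect and uninduced yeast grown without galactose for full effect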
tim23-1 conf: tim23-1 mutant yeast growth inhibitors, confirmation, luminescence, single concentration | shares compounds with tim23-1 inh | S. cerevisiae tim23-1 growth, BacTiter-Glo luminescence, 24 h | inhibition, % at 20 µM | actives 83% (n = 4,400) | AID 463218, 2010;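 active means inhibition above about 39% in either of two replicate wells at 20 µM, limit read from the data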;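 further: temperature-sensitive tim23-1 mutant grown at 25 °C; 0% = DMSO wells with yeast and 100% = medium wells without yeast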
* marks the source's active call; other numbers are inactive results; . = not tested or not shown.

SMILES	tim23-1 inh	CR mimetic SO	TIM10 inh	tim10-1 inh	NALP3 yeast inh	tim23-1 conf
O=S(=O)(NCCSc1nnc(-c2ccco2)n1-c1ccccc1)c1ccccc1	3.0	117.4	-2.4	1.9	12.1	.
CC(C)(C)C(=O)Nc1nc(-c2ccc3c(c2)OCO3)cs1	55.0*	106.8	31.1	29.6	8.3	49.9*
Oc1ccccc1/C=N/n1c(-c2ccccc2)n[nH]c1=S	51.4*	114.8	31.8	17.1	11.3	38.8
COC(=O)CSc1[nH]c2ccc(F)cc2c1[N+](=O)[O-]	-11.1	90.2	-11.6	11.1	5.2	.
CC(=O)c1ccc(OCCOc2ccc([N+](=O)[O-])cc2)cc1	38.2	107.5	4.9	18.0	28.5	.
Brc1ccc(-c2csc(Nc3nc(-c4ccc(Br)cc4)cs3)n2)cc1	53.4*	113.2	8.4	12.5	5.7	12.3
CC(C)Nc1nc(N)c(C(=O)C23CC4CC(CC(C4)C2)C3)s1	53.1*	84.5	15.9	24.1	4.8	55.7*
N#C/C(=C\c1cccs1)C(=O)c1ccccc1Cl	62.0*	104.1	18.9	16.4	7.8	56.6*
Cc1ccc(S(=O)(=O)N2CCN(S(=O)(=O)c3c(C)n[nH]c3C)CC2)cc1C	1.6	109.0	-5.0	-9.8	10.1	.
O=C(CCCOc1ccc(Br)cc1)NCCc1ccc(OC(F)F)cc1	17.7	111.8	-10.2	8.3	36.7	.
CC[C@@H]1C(c2cccc(Cl)c2)=NN(c2ccc(Br)cc2)[C@H]1C(=O)N1CCOC1=O	49.9	88.9	16.3	19.7	.	.
Cc1cccc(N(C)C(=O)C2CCCN2S(=O)(=O)c2cccc3nsnc23)c1 (stereo unspecified)	16.6	108.4	-2.8	6.9	-3.9	.
O=C(OCC(=O)c1ccc[nH]1)c1cncc(Br)c1	-3.9	97.8	-9.6	-9.0	7.5	.
CCC1(c2ccccc2)NC(=O)N(CC(=O)N(C)Cc2c(F)cccc2Cl)C1=O (stereo unspecified)	11.6	96.2	4.2	-4.2	16.3	.
COc1ccc(-c2coc3cc(OC)cc(O)c3c2=O)cc1	5.6	91.9	16.8	-4.1	22.6	.
O=C1NN=C(c2ccc(Br)cc2)CC1c1ccc(Cl)cc1 (stereo unspecified)	59.8*	87.7	17.7	28.7	1.5	71.7*
COc1cccc(Nc2nc(-c3sc(C)nc3C)cs2)c1	55.0*	100.4	29.8	15.1	25.4	45.8*
O=C(COC(=O)CC1CCCC1)Nc1ccc(Cl)cn1	59.5*	111.6	33.1	15.2	18.9	55.4*
COc1cc(OC)cc(-c2cc3ccc(OC)cc3cn2)c1	51.2*	84.7	13.3	25.7	27.3	54.5*
COc1ccc(C)cc1NC(=O)c1nn(-c2ccccc2)cc1OC	54.5*	95.6	-6.5	0.3	32.8	67.8*
CCOC(=O)C1CCN(C(=O)Cc2c(C(=O)O)n(C)c3ccccc23)CC1	77.2*	90.5	-2.9	12.4	-8.7	1.4
O=C(OC[C@H]1O[C@@H](OC(=O)c2cc(O)c(O)c(OC(=O)c3cc(O)c(O)c(O)c3)c2)[C@H](OC(=O)c2cc(O)c(O)c(OC(=O)c3cc(O)c(O)c(O)c3)c2)[C@@H](OC(=O)c2cc(O)c(O)c(OC(=O)c3cc(O)c(O)c(O)c3)c2)[C@@H]1OC(=O)c1cc(O)c(O)c(OC(=O)c2cc(O)c(O)c(O)c2)c1)c1cc(O)c(O)c(OC(=O)c2cc(O)c(O)c(O)c2)c1	.	85.6	.	.	.	.
Cc1nc(C)c(-c2csc(Nc3ccc(C(=O)O)c(O)c3)n2)s1	9.2	95.1	-13.3	7.7	7.6	.
Cc1ccsc1/C=N/NC(=O)c1nnn(-c2nonc2N)c1CSc1ccccc1	-3.9	97.8	-2.4	-0.5	8.5	.
COc1ccc(-c2cc(C)no2)cc1S(=O)(=O)NCC1CCN(Cc2cc(C)ccc2C)CC1	-0.9	88.7	5.2	7.1	7.6	.
SMILES	tim23-1 inh	CR mimetic SO	TIM10 inh	tim10-1 inh	NALP3 yeast inh	tim23-1 conf
C/C(=N\O)c1c(C)c2ccccc2n1C	21.3	102.3	-1.3	6.0	15.8	.
COc1cccc(-n2nnnc2SCC(=O)N2CCCc3ccccc32)c1	57.8*	70.6	36.6	35.2	17.6	54.5*
COc1ccc(-c2nc(N)nc(C)c2Oc2ccccc2Br)c(O)c1	50.4*	95.5	1.2	33.1	12.4	46.8*
O=C(CSc1nc(O)cc(=O)[nH]1)N1c2ccccc2Sc2ccccc21	16.0	92.3	-0.5	-8.6	3.8	.
CCC(C)Sc1ccc(-c2nc3cc(C)ccn3c2NC2CCCCC2)cc1 (stereo unspecified)	56.2*	98.3	32.1	23.8	16.0	47.2*
C/C(=C\c1ccc2c(c1)OCO2)C1Nc2cccc3cccc(c23)N1	51.5*	83.5	22.4	30.7	5.3	47.2*
Cc1cccc(NC(=O)c2cnc3sccn3c2=O)c1C	3.4	.	6.6	5.9	32.4	.
CCOC(=O)CSc1nc(=O)n2cccc(C)c2n1	-10.5	102.2	4.0	-11.0	0.4	.
O=C(Oc1cccc2cccnc12)c1ccco1	7.8	108.7	6.9	-7.3	-9.8	.
O=C(O)C1CCCN(S(=O)(=O)c2ccc(Br)cc2)C1 (stereo unspecified)	3.3	113.6	-14.0	-4.9	-11.3	.
CC(=O)c1ccccc1OC(=O)COc1ccc(Cl)cc1C	54.1*	103.2	25.1	20.7	-4.5	45.7*
Cc1ccc(-c2ccc(C3C(C#N)=C(N)Oc4n[nH]c(C)c43)o2)cc1 (stereo unspecified)	59.8*	103.1	14.1	25.5	4.6	46.2*
COCC(=O)Nc1cc(C(=O)Nc2cccc(C)c2C)ccc1Cl	14.5	109.5	9.1	1.3	17.6	.
COc1ccc(NC(C)=O)cc1NC(C)C(=O)Nc1ccc(S(=O)(=O)N2CCCCC2)cc1 (stereo unspecified)	12.8	116.4	3.4	1.4	14.4	.
Cc1ccc(-c2c3c(nc4sc(C(N)=O)c(N)c24)CCCC3)o1	50.4*	107.2	1.5	36.4	-2.0	48.4*
CCOC(=O)c1c(N)sc2c1CCC(C)C2 (stereo unspecified)	21.8	99.7	14.2	38.3	12.6	.
Fc1ccccc1OCCn1c(=S)[nH]c2ccccc21	37.4	91.5	18.7	12.4	32.9	.
CCOC(=O)c1c(C)oc2c1c(C(c1cccnc1)N1CCCCC1)c(O)c1ccccc12 (stereo unspecified)	50.1*	89.2	18.4	25.8	11.0	44.7*
CCOC(=O)c1sc2nc(N3CCOCC3)c3c(c2c1N)CCC3	42.3	100.2	31.6	31.7	21.4	.
Clc1ccccc1CSc1cc2c(nn1)-c1ccccc1CC2	17.2	104.2	15.3	24.3	6.0	.
O=C1CCN(Cc2ccccc2)C=C1c1ccc2ccccc2c1	50.2*	95.3	19.3	17.6	19.4	46.6*
CC(=O)Nc1ccc(S(=O)(=O)Nc2ccn(Cc3ccccc3Cl)n2)cc1	9.4	.	5.8	-2.2	0.2	.
C[C@@H]1C(c2ccc(F)cc2)=NN(c2ccccc2)[C@H]1C(=O)N1CCOC1=O	53.2*	96.2	6.7	34.4	.	33.6
Cn1nnnc1Sc1ncnc2scc(-c3cc4ccccc4o3)c12	70.8*	107.8	32.8	26.4	33.2	38.5*
